Screening data from PubChem BioAssay.
Giardia kill = Small Molecules that selectively kill Giardia lamblia: qHTS | Giardia lamblia trophozoite viability | activity change, % at 7.66 µM, hits read low | 340,000 compounds, 0.15% hits; in the data active = activity change below about -80%; inconclusive = between about -30% and that limit;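 note: parasites exposed to compound for two days anaerobically before the ATP read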
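Giardia trophozoites, 100 cells per well, were exposed to compounds for 48 hrs at 37 deg C under anaerobic conditions; viability was then read as ATP content by bioluminescence after 15-30 min at room temperature.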
FBPA coupling cs = qHTS Assay for Inhibitors of Fructose-1,6-bisphosphate Aldolase from Giardia Lamblia: Coupling assay counterscreen; coupling enzyme system counterscreen, AmpLite Red fluorescence; activity change, negative = inhibition, % at 58.2 µM, hits read low; 290,000 compounds, 0.67% hits; AID 2472, 2010; in the data active = activity change below about -30%
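Fluorescence at 525 nm excitation and 598 nm emission measured inhibition of the coupled detection system without aldolase. Compounds (at 57.5 uM final) were preincubated 10 min at room temperature with coupling enzyme reagent before a 20 min substrate/AmpLite Red step.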
Sfp PPTase inh = qHTS Assay for Inhibitors of Bacillus subtilis Sfp phosphopantetheinyl transferase (PPTase); Biochemical Sfp PPTase activity, qHTS; Potency, µM, for the others: largest response in the series, negative = inhibition, most hits filed as inhibitors; 4'-phosphopantetheinyl transferase ffp (Bacillus subtilis), Q9F4F7; 310,000 compounds, 3.5% hits; AID 1490, 2009;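 note: the enzyme is Sfp with the accession as filed and its product quenches rhodamine fluorescence; potency is the fitted concentration of half-maximal effect; 0% = enzyme reaction without inhibitor and -100% = no enzyme wells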
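Sfp 15 nM + cpd, 15 min RT; start w/ rhodamine-CoA 5 uM, BHQ-2-YbbR 12.5 uM (final); 50 mM Hepes pH 7.6, 10 mM MgCl2, 0.01% NP-40, 0.01% BSA; read 525/598 nm at 0 and 30 min.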
ELG1 DNA repair = qHTS screen for small molecules that inhibit ELG1-dependent DNA repair in human embryonic kidney (HEK293T) cells expressing luciferase-tagged ELG1. 330,000 compounds, 2.3% hits. HEK293T ELG1-luciferase reporter, luminescence, 16 h; DNA damage induced by 5-fluorouridine. Potency, µM (series often up to 46.1 µM), for the others: top-dose activity change, negative = inhibition, hits mostly inhibitors; note: potency is the fitted concentration of half-maximal effect; nearly all actives have a fitted effect of over 55% in size
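In this reporter screen, reduction of luminescence relative to DMSO vehicle indicated activity. Compounds and 5-fluorouridine were added together to 2,000 cells per well, incubated for 16 hr at 37 °C, then developed with ONE-Glo.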
* hit, by the source's call; u = inconclusive; x = no result shown. Compounds with a hit are over-represented: about 5.5% of the library has one in this group of screens. Unless noted, calls come from the whole dose curve; as a rule, active = well fitted curve in the direction sought with a large enough effect; inconclusive = small, poorly fitted or top-dose-only effect, or another doubt; inactive = no such curve, though single readings can be large; an effect the other way counts as inactive or inconclusive. Unless noted, % is set by controls: 0 for no effect and ±100 for the full control effect.

SMILES	Giardia kill	FBPA coupling cs	Sfp PPTase inh	ELG1 DNA repair
CCc1nnc(NC(=O)C2CC(=O)N(C3CCCC3)C2)s1 (stereo not given)	8	1	-4%	10%
COc1ccc2c(c1)oc1c(SCc3nc4ccccc4[nH]3)nc(C)nc12	-16	x	x	u
O=C(Nc1ccc(Cl)cn1)C1CCCN(c2ncnc3c2nc2n3CCCCC2)C1 (stereo not given)	20	-2	1%	u
CCN(CC(=O)NCc1ccc(F)cc1)C(=O)CN1CCN(c2ccc(OC)cc2)CC1	-7	-1	u	-14%
CN1C(=O)N(C)c2cccc3cccc1c23	-22	-4	10%	1%
Cc1ccc(N=c2ssnc2Cl)cc1	-16	5	13µM*	u
Cc1ccc(-c2cc3c(nn2)-c2ccccc2C3=O)cc1	-97*	-5	6%	u
CC(=O)Nc1ccc(NC2CCCCC2NS(=O)(=O)c2ccccc2)cc1 (stereo not given)	8	x	10%	7%
CCOc1ccc(N2CC(C(=O)N3CCCCCC3)CC2=O)cc1 (stereo not given)	-9	2	11%	0%
CCCCCCN1C(=O)C(O)=C(C(C)=O)C1c1ccccc1[N+](=O)[O-] (stereo not given)	-23	2	u	-10%
CCN1/C(=N\N)c2cccc3cccc1c23	5	-47*	35µM*	12%
O=C(N/N=C/c1ccccn1)C1CC1	-12	0	79µM*	u
CC(C)(C)c1cc(NC(=O)CSc2nnc(N)s2)n(-c2ccccc2)n1	2	0	13%	-16%
CCCCC1(C)OC(=O)C(=Cc2ccc(-c3ccc(Cl)c(C(=O)O)c3)o2)C(=O)O1 (stereo not given)	-2	14	45µM*	6%
CCc1nc(Nc2ccccc2)c2nnn(Cc3ccccc3)c2n1	4	-1	35µM*	u
CC(=O)N1CCC2(CC1)CCN(c1ccccc1)CC2	x	2	24%	x
CC(C)(C)NCC(=Cc1ccccc1)C(=O)c1ccccc1	3	x	x	x
CCN(C(=O)CC(C)C)c1nnc(Cn2nnc3ccccc32)s1	-13	4	-1%	8.2µM*
Cc1cc2nc3c(=O)n(CCc4ccccc4)c(=O)[nH]c3nc2cc1N	-7	-22	7.9µM*	-22%
Cc1cc(-c2ccc(NS(=O)(=O)c3ccccc3)c(C)c2)ccc1NS(=O)(=O)c1ccccc1	-3	x	x	x
O=C(COC(=O)COc1ccc2c(c1)CCC2)Nc1ccccc1C(F)(F)F	2	x	x	3%
O=C1c2ccccc2CN1C(CO)Cc1ccccc1 (stereo not given)	-23	4	4%	15%
O=C(N/N=C/C=C/c1ccco1)c1ccncc1	8	-6	56µM*	u
C[C@@H](Cc1cccc(C(F)(F)F)c1)NCCOC(=O)c1ccccc1	x	-2	7%	x
O=C1C(NS(=O)(=O)c2cccs2)=C(N2CCN(c3ccccc3)CC2)C(=O)c2ccccc21	-18	-33*	0%	10%
SMILES	Giardia kill	FBPA coupling cs	Sfp PPTase inh	ELG1 DNA repair
C[C@@H]1COC(=O)[C@H](NC(=O)OCC2c3ccccc3-c3ccccc32)C/C=C\C[C@@H](CC(=O)N[C@H](CO)Cc2ccccc2)C(=O)N1	-16	x	x	u
CCOc1cc(/C=C2/C(=O)ON=C2C)ccc1OCc1ccc(F)cc1	-2	1	50µM*	22%
Cc1cc2ccccc2n1CCNC(=O)C(C)(C)C	-3	2	19%	7%
Cc1cccc(Nc2nc(C)cc(C)n2)c1	1	-3	-23%	30%
CN(C)c1ccc(/C(=N\O)c2ccccc2)cc1	-2	-13	-24%	29%
CCOC(=O)Cn1nnnc1C(C(C)C)N(Cc1cc2c(C)cc(C)cc2[nH]c1=O)C1CCCC1 (stereo not given)	-4	-8	u	18µM*
CCOC(=O)c1c(NC(=O)CN2CCN(C(=O)c3ccco3)CC2)sc(C(N)=O)c1C	-16	-3	-2%	23µM*
CCOC(=O)/C=C1\Nc2ccccc2OC1=O	6	-2	50µM*	1%
Cc1cc(C)cc(OCC(=O)Nc2cccc(-c3nnc(-c4ccco4)o3)c2)c1	7	0	u	21µM*
